# Results reported in PubChem BioAssay (Tox21).
# Results filed as inconclusive are left out. The source made the active and inactive calls. Calls come from the whole dose curve; as a rule, active = well fitted activation curve with a large enough effect in the repeat runs; inconclusive = weak or mixed curves; inactive = flat fitted curve, though single readings scatter.
# Experiment: A CellTox Green Cytotoxicity Assay to monitor cytotoxicity in HEK293 cells - 40 hour (AID 1224871); note: nearly all actives have a fitted effect of over 45% in size
# Conditions: CellTox Green fluorescence; series mostly up to 76.8 µM; cytotoxicity increase: at the top concentration
# Text: National Center for Advancing Translational Sciences [NCATS]
# NIH Chemical Genomics Center [NCGC]
# U.S. Environmental Protection Agency [EPA]
# National Institutes of Environmental Health Sciences [NIEHS]
# National Toxicology Program [NTP]
# Cell-based models are critical for drug discovery. Determining the natural cytotoxic effects resulting from test compounds is an essential research activity. A CellTox Green Cytotoxicity Assay to monitor cytotoxicity in real time of continues cell culture during 40 hours of the compound treatment was used to screen Tox21 10K library compounds in Hek293 cells. CellTox Green Cytotoxicity Assay is a nonlytic, homogeneous, biofluorescent method to measure cytotoxicity in cell culture after experimental manipulation. The assay system uses a proprietary asymmetric cyanine dye that is excluded from viable cells but preferentially stains the dead cell's DNA. […] Viable cells produce no appreciable increases in fluorescence. Therefore, the fluorescence signal produced by the binding interaction with dead cell DNA is proportional to cytotoxicity.
# The mixture of Hek293 cell suspension and reagents were dispensed at 600cells/6 ul/well in 1536-well tissue culture treated black solid bottom plates using a Multidrop dispenser. After the assay plates were incubated at a 37 C/5% CO2 incubator for 5 hours, 23 nL of compounds dissolved in DMSO, positive and negative controls was transferred to the assay plate by a pintool work station. The plates were incubated at 37 C for 40 hours. The fluorescence intensity were measured at 0h, 8h, 16h, 24h, 32h and 40h time points using ViewLux plate reader during compound treatment.
# % is set by controls: 0 for no effect and ±100 for the full control effect; potency is the fitted concentration of half-maximal effect.
Compound,cytotoxicity increase,Potency
O=c1[nH]cnc2ccccc12,1.41% (inactive),
COCCOCCOCCOCCOC,20.8% (inactive),
CC(C)(C)c1ccc(S)cc1,18.2% (inactive),
CCCCCC/C=C/C=O,-9.61% (inactive),
Cn1c(=O)c2c(ncn2CC(O)CO)n(C)c1=O (stereo not given),-1.92% [at 35.3 µM] (inactive),
CC(=O)O[C@H]1C[C@@H]2CC[C@@H]3[C@H](CC[C@@]4(C)[C@H]3C[C@H]([N+]3(C)CCCCC3)[C@@H]4OC(C)=O)[C@@]2(C)C[C@@H]1N1CCCCC1,-1.07% [at 35.3 µM] (inactive),
Oc1ccc2c(c1)OCO2,-5.35% (inactive),
N#CCCNCCC#N,-12.8% (inactive),
O=S(=O)(O)c1ccc(O)c2ncccc12,-1.04% (inactive),
Cc1cc(O)ccc1N,,34.9 µM (active)
Nc1ccc(C(=O)Nc2ccccc2N)cc1,-0.869% [at 35.3 µM] (inactive),
Cc1cccc(OCCOc2cccc(C)c2)c1,9.03% (inactive),
CC1=CC(=O)/C(=C(/C)O)C(=O)O1,-9.04% (inactive),
c1ccc(OCc2ccc(CCCN3CCOCC3)cc2)cc1,7.81% [at 35.3 µM] (inactive),
CC(C)(Oc1ccc(Cl)cc1)C(=O)OCCCOC(=O)C(C)(C)Oc1ccc(Cl)cc1,8% [at 35.3 µM] (inactive),
CC[C@H](C)[C@@H](C(=O)O)n1sc2ccccc2c1=O,-13% (inactive),
CC(C)c1cccc(C(C)C)c1NC(=O)NS(=O)(=O)c1cc(C(C)(C)O)co1,-0.709% (inactive),
CN1CCC(=C2c3ccccc3CCc3sccc32)CC1,10.6% [at 35.3 µM] (inactive),
Cn1c(NCCN(CCO)CCCc2ccc([N+](=O)[O-])cc2)cc(=O)n(C)c1=O,12.7% [at 35.3 µM] (inactive),
COC(=O)CSc1cc(N=c2sc(=O)n3n2CCCC3)c(F)cc1Cl,-7.74% (inactive),

Compound,cytotoxicity increase,Potency
CCCCCOC(=O)c1ccc(O)cc1,,49.6 µM (active)
Cc1nc2ccccc2n1Cc1ccc(Cl)cc1,5.05% [at 35.3 µM] (inactive),
C=CC[N+]1([C@H]2C[C@H]3[C@@H]4CC[C@H]5C[C@H](OC(C)=O)[C@@H](N6CCCCC6)C[C@]5(C)[C@H]4CC[C@]3(C)[C@H]2OC(=O)CC)CCCCC1,-6.96% [at 35.3 µM] (inactive),
CC(=O)c1ccc2c(c1)[C@H](NC(=O)c1ccc(F)cc1)[C@@H](O)C(C)(C)O2,-2.01% (inactive),
O=c1c2ccccc2nnn1CCl,-5.46% (inactive),
NC(N)=NN=C(/C=C/c1ccc([N+](=O)[O-])o1)/C=C/c1ccc([N+](=O)[O-])o1,,8.49 µM (active)
CC(=O)c1c(C)c([N+](=O)[O-])c(C(C)(C)C)c([N+](=O)[O-])c1C,4.13% (inactive),
CC[C@]12CCCN3CCc4c(n(c5ccccc45)C(=O)C1)[C@@H]32,26.2% [at 35.3 µM] (inactive),
N=C(N=C(N)N)N1CCOCC1,-33.3% [at 35.3 µM] (inactive),
C=CC(=O)OCCOC(=O)CCC(=O)O,-5.33% (inactive),
CC(C)(C)c1cc(CCC(=O)OCC(COC(=O)CCc2cc(C(C)(C)C)c(O)c(C(C)(C)C)c2)(COC(=O)CCc2cc(C(C)(C)C)c(O)c(C(C)(C)C)c2)COC(=O)CCc2cc(C(C)(C)C)c(O)c(C(C)(C)C)c2)cc(C(C)(C)C)c1O,3.73% [at 35.3 µM] (inactive),
CCCCCCCCCC=O,-1.83% (inactive),
CC(C)(C)c1ccc(OCC2CO2)cc1 (stereo not given),,50 µM (active)
CCCCC(CC)(CO)CO,6.87% (inactive),
CCCCOC(=O)c1ccccc1C(=O)OCC(CC)CCCC (stereo not given),2.42% (inactive),
CC(C(=O)O)c1ccc(-c2ccccc2)c(F)c1 (stereo not given),-2.78% (inactive),
CCOC(=O)C1=NN(c2ccccc2)C(=O)C1,-8.71% (inactive),
FC(F)(F)C(F)(F)C(F)(F)C(F)(F)C(F)(F)C(F)(F)CCI,-7.86% [at 35.3 µM] (inactive),
C#CCOC(=O)[C@@H](C)Oc1ccc(Oc2ncc(Cl)cc2F)cc1,6.83% (inactive),
CCCCCCCCN(C)C,-6.83% (inactive),
